Results reported in PubChem BioAssay (Tox21).
Results filed as inconclusive are left out. More than one record can exist for a structure, and the calls need not agree. Activity calls are given as the source filed them. The call rests on the fitted dose curve; in most records, active means well fitted cell-killing curve with a large enough effect in the repeat runs; inconclusive means weak or mixed curves; inactive means flat fitted curve, though single readings scatter.

assay: qHTS RealTime-Glo MT Cell Viability Assay in HepG2 cells - 32 hour (AID 1224877); conditions: RealTime-Glo luminescence; series mostly up to 76.8 µM; activity change, negative = cytotoxic: at the top concentration; further: nearly all actives have a fitted effect of over 55% in size
From the text: U.S. Tox21 Program National Center for Advancing Translational Sciences [NCATS] NIH Chemical Genomics Center [NCGC] U.S. Environmental Protection Agency [EPA] National Institutes of Environmental Health Sciences [NIEHS] National Toxicology Program [NTP] U.S. Food and Drug Administration [FDA] Tox21 Assay Overview: Measure of cell viability is critical in the cell-base assay. Analysis of cell viability is necessary for the characterization of cell responses to cytotoxic drugs and environmental stress. A RealTime-Glo MT Cell Viability Assay to monitor cell viability in real time of continues cell culture during 40 hours of compound treatment was used to screen Tox21 10K library compounds in HepG2 cells. The RealTime-Glo MT Cell Viability Assay is a nonlytic, homogeneous, bioluminescent method to measure cell viability in real time using a simple, plate-based method. The assay involves adding NanoLuc luciferase and a cell-permeant prosubstrate to cells in culture. Viable cells reduce the proprietary prosubstrate to generate a substrate for NanoLuc luciferase. This substrate diffuses from cells into the surrounding culture medium, where it is rapidly used by the NanoLuc Enzyme to produce a luminescent signal. The signal correlates with the number of viable cells, making the assay well suited for cytotoxicity studies.
Tox21 Assay Protocol Summary: The mixture of HepG2 cell suspension and reagents were dispensed at 600cells/6 ul/well in 1536-well tissue culture treated black solid bottom plates using a Multidrop dispenser. After the assay plates were incubated at a 37 C/5% CO2 incubator for 5 hours, 23 nL of compounds dissolved in DMSO, positive and negative controls was transferred to the assay plate by a pintool work station. The plates were incubated at 37 C for 40 hours. The luminescence intensity were measured at 0h, 8h, 16h, 24h, 32h and 40h time points using ViewLux plate reader during compound treatment.
On the % scale 0 is the no-effect control and ±100 the full control effect; potency means the concentration at half of the fitted maximal effect.

Structure (SMILES)	activity change, negative = cytotoxic	Potency
CC[N+](CC)(CCNC(=O)C(=O)NCC[N+](CC)(CC)Cc1ccccc1Cl)Cc1ccccc1Cl	3.52% [at 35.3 µM] (inactive)	
C[C@]12CC[C@@H]3c4ccc(O)cc4CC[C@H]3[C@@H]1CC[C@@H]2OC(=O)CCC1CCCC1		54.9 µM (active) and inactive
Cc1cc(O)c(C)c(C)c1O	-1.52% [at 35.3 µM] (inactive)	
Cc1cc(O)ccc1O	-1.34% (inactive)	
Nc1nc2ccc([N+](=O)[O-])cc2s1	4.13% (inactive)	
CCCCCCC(C)(C)C(=O)O	1.86% (inactive)	
O=Cc1c2ccccc2c(Cl)c2ccccc12	-0.82% [at 35.3 µM] (inactive)	
CN1CCCN=C1COC(=O)C(O)(c1ccccc1)C1CCCCC1 (stereo not given)	2.23% [at 35.3 µM] (inactive)	
CCCCN(CCCC)C(C(N)=O)c1ccc(OC)cc1 (stereo not given)	0.712% [at 35.3 µM] (inactive)	
CCCCCCNC(=O)n1cc(F)c(=O)[nH]c1=O	0.371% [at 35.3 µM] (inactive)	
CC(C)(c1ccccc1)c1ccccc1	0.83% (inactive)	
Oc1cccc(O)c1O	-11.2% (inactive)	
CCC1CO1 (stereo not given)	-3.38% (inactive)	
C=COCC(C)C	2.85% (inactive)	
O=C(CCCN1CC=C(n2c(=O)[nH]c3ccccc32)CC1)c1ccc(F)cc1	-5.26% [at 35.3 µM] (inactive)	
OC(CCN1CCCC1)(c1ccccc1)C1CCCCC1 (stereo not given)	-0.422% [at 35.3 µM] (inactive)	
Cc1ccc(Cl)c(Nc2ccccc2C(=O)O)c1Cl	0.172% [at 35.3 µM] (inactive)	
C=C(C)[C@@H]1CCC2=CCC[C@@H](C)[C@]2(C)C1	-0.418% (inactive)	
Cc1cscn1	-0.806% (inactive)	
CCCCN(CCN(CCCC)C(=O)N1CCOCC1)C(=O)N1CCOCC1	-10.9% [at 35.3 µM] (inactive)	

Structure (SMILES)	activity change, negative = cytotoxic	Potency
c1ccc(C[n+]2cccc3ccccc32)cc1	-4.1% (inactive)	
O=C1NC(=O)c2cc([N+](=O)[O-])ccc21	0.557% (inactive)	
C[C@H]1C[C@H](O)c2ccsc2S1(=O)=O	1.83% [at 35.3 µM] (inactive)	
CC(C)c1nc(CN(C)C(=O)N[C@H](C(=O)N[C@@H](Cc2ccccc2)C[C@H](O)[C@H](Cc2ccccc2)NC(=O)OCc2cncs2)C(C)C)cs1	-14.5% [at 35.3 µM] (inactive)	
CCOC(=O)OC(C)OC(=O)[C@@H]1N2C(=O)[C@@H](NC(=O)[C@H](N)c3ccccc3)[C@H]2SC1(C)C (stereo not given in full)	1.18% [at 35.3 µM] (inactive)	
CN1C(C(=O)Nc2ccccn2)=C(O)c2sccc2S1(=O)=O	0.261% [at 35.3 µM] (inactive)	
C1C[C@@H]2[C@H]3CC[C@H](C3)[C@@H]2C1	1.81% (inactive)	
C[C@H]1c2cccc(O)c2C(O)=C2C(=O)[C@]3(O)C(O)=C(C(N)=O)C(=O)[C@@H](N(C)C)[C@@H]3[C@@H](O)[C@@H]21	-1.7% [at 35.3 µM] (inactive)	
CCC1(CO)COCOC1	1.78% (inactive)	
CCCC(C(=O)OCCN(CC)CC)(c1ccccc1)c1ccccc1	-13.4% [at 35.3 µM] (inactive)	
CCOC(=O)c1ccc(C#Cc2ccc3c(c2)C(C)(C)CCS3)nc1	-15.8% [at 35.3 µM] (inactive)	
CC(C)(C)C(=O)C(=O)O	0.165% (inactive)	
CCOc1ccccc1O[C@H](c1ccccc1)[C@H]1CNCCO1	0.232% [at 35.3 µM] (inactive)	
Cc1ccccc1S	0.394% [at 35.3 µM] (inactive)	
CCC1NC(=O)c2cc(S(N)(=O)=O)c(Cl)cc2N1 (stereo not given)	1.5% [at 35.3 µM] (inactive)	
O=C(OC(=O)c1ccccc1)c1ccccc1	1.1% (inactive)	
CC(C)=CCC1C(=O)N(c2ccccc2)N(c2ccccc2)C1=O	0.153% [at 35.3 µM] (inactive)	
C=CC(C)(CCC=C(C)C)OC(=O)CC(C)C (stereo not given)	-3.04% (inactive)	
Cc1cccc(O)c1N	3.65% (inactive)	
CC(CN(C)C)C(C)(O)Cc1ccc(Cl)cc1 (stereo not given)	-2.92% [at 35.3 µM] (inactive)	
